# Reference: PubChem BioAssay (Tox21)
# Active and inactive are the calls of the source. Calls come from the whole dose curve; as a rule, active = well fitted curve in the direction sought with a large enough effect in the repeat runs; inconclusive = weak or mixed curves; inactive = flat fitted curve, though single readings scatter.
# Test: qHTS assay to test for compound auto fluorescence at 590 nm (red) in HepG2 cell free culture (AID 720684)
# Settings: cell-free medium autofluorescence, red 540/590 nm; series mostly up to 91.3 µM; fluorescence, % of Rose Bengal: at the top concentration
# Source text: U.S. Tox21 Program National Center for Advancing Translational Sciences [NCATS] NIH Chemical Genomics Center [NCGC] U.S. Environmental Protection Agency [EPA] National Institutes of Environmental Health Sciences [NIEHS] National Toxicology Program [NTP] U.S. Food and Drug Administration [FDA] Tox21 Assay Overview: Compound auto fluorescence often interferes with screening of the compound library against various biological targets and signaling pathways. Some of these compounds may have fluorophoric properties. Such properties may interfere with the assay outputs resulting in false positives and/or negatives. To decrease such complications and ensure the compound activities are relevant in terms of biological response, the Tox21 10K compound library was screened for auto fluorescence. From the fluorophores used as reporter signals in our screening assays, the auto fluorescence equivalencies of compounds against three fluorophores have been evaluated: Triamterene, Fluorescein and Rose Bengal sodium for blue, green and red fluorescence, respectively. The fluorescence intensities were measured using Excitation/Emission wavelengths at 405/460nm, 485/535nm and 540/590nm for blue, green and red labels, respectively. This assay includes the red fluorescence data.
# Tox21 Assay Protocol Summary: 5 uL of culture medium (MEM containing 10% FBS) per well was dispensed into black wall/clear bottom 1536-well plates using a Multidrop Combi Dispenser (ThermoFisher Scientific, Waltham, MA). After 23 nL compound or DMSO vehicle was transferred into assay plate by a pintool work station (Kalypsys, San Diego, CA), fluorescence intensities in the assay plates were measured by an Envision (PerkinElmer, Shelton, CT) plate reader using three labels for measuring blue, green and red fluorescence at […] 460, 535 and 590nm respectively.
# % is set by controls: 0 for no effect and ±100 for the full control effect.
SMILES,"fluorescence, % of Rose Bengal",outcome
C1CSCCS1,-0.0311% (inactive),
CC(C)C[C@H](NC(=O)OCC1c2ccccc2-c2ccccc21)C(=O)O,0.0022% (inactive),
CC(C)(C)c1cccc(O)c1,-0.184% (inactive),
COc1ccc2nc(NC(=O)Nc3ccccc3)sc2c1,-0.0774% [at 46 µM] (inactive),
Oc1ccccc1C=NCc1ccccc1,-0.0215% [at 46 µM] (inactive),
CS(=O)(=O)c1ccc([C@@H](O)[C@@H](CF)NC(=O)C(Cl)Cl)cc1,0.294% [at 18.6 µM] (inactive),
CCC1(C)NC(=O)NC1=O (stereo not given),0.0667% (inactive),
Cc1ccsc1C(=CCCN1CCC[C@@H](C(=O)O)C1)c1sccc1C,0.208% [at 46 µM] (inactive),
Cc1cccc(C)c1NC(=O)CN1CCCCCC1,0.0208% [at 46 µM] (inactive),
Oc1ccccc1F,-0.0102% (inactive),
Nc1cccc(S(=O)(=O)O)c1,-0.0449% (inactive),
CCCC1CCC(=O)O1 (stereo not given),0.0203% (inactive),
CCOc1ccccc1N,0.0365% (inactive),
Cc1c(N)cccc1N,0.0002% [at 95.7 µM] (inactive),
Cc1ccc([N+](=O)[O-])cc1Cl,0.0244% [at 95.7 µM] (inactive),
CC(C)CCCCCCc1ccc(OCCOCCO)cc1,-0.158% [at 95.7 µM] (inactive),
CC(C)C(=O)OCC(C)(C)C(O)C(C)C (stereo not given),-0.0206% (inactive),
C=CC1CO1 (stereo not given),-0.0187% [at 95.7 µM] (inactive),
CC(C)C1=CC2=CC[C@@H]3[C@](C)(CCC[C@@]3(C)C(=O)O)[C@H]2CC1,,inactive
CN1CCN(C2=Nc3cc(F)ccc3Cc3ccccc32)CC1,-0.151% [at 46 µM] (inactive),

SMILES,"fluorescence, % of Rose Bengal",outcome
COc1ccccc1N1CCN(CCCNc2cc(=O)n(C)c(=O)n2C)CC1,,inactive
NS(=O)(=O)c1cc(-c2nn[nH]n2)c(NCc2cccs2)cc1Cl,0.0133% [at 46 µM] (inactive),
Nc1ccc(Oc2ccc(N)c(N)c2)cc1,0.134% (inactive),
Nc1ccc2ccccc2c1S(=O)(=O)O,0.0251% [at 95.7 µM] (inactive),
CCCN(CCC)C(=O)C(CCC(=O)O)NC(=O)c1ccccc1 (stereo not given),-0.0591% [at 46 µM] (inactive),
O=c1oc2c(O)c(O)cc3c(=O)oc4c(O)c(O)cc1c4c23,0.498% [at 46 µM] (inactive),
NC(=O)Cc1cccc(C(=O)c2ccccc2)c1N,-0.13% [at 46 µM] (inactive),
CCOC(=O)[C@H](CCc1ccccc1)N[C@@H](C)C(=O)N1Cc2cc(OC)c(OC)cc2C[C@H]1C(=O)O,-0.0219% [at 46 µM] (inactive),
CC1=C2[C@H](/C=C(\C)C(=O)O)CC[C@@H](C)[C@H]2CC1,-0.183% [at 95.7 µM] (inactive),
O=C1C=CC(=O)O1,-0.176% [at 95.7 µM] (inactive),
CCCCNCCCC,0.0395% (inactive),
CC(=O)OC1C2(C)CCC(C2)C1(C)C (stereo not given),-0.231% (inactive),
Cc1cc2c(s1)Nc1ccccc1N=C2N1CCN(C)CC1,0.479% [at 46 µM] (inactive),
FC(F)(F)C(F)(F)C(F)(F)C(F)(F)C(F)(F)C(F)(F)C(F)(F)C(F)(F)Br,0.133% [at 46 µM] (inactive),
CC1CN(c2ccccc2)NC1=O (stereo not given),0.0539% (inactive),
O=C(O)c1ccccc1Nc1cc(Cl)ccc1C(=O)O,0.044% [at 46 µM] (inactive),
CCCCCCOc1ccc(N)cc1,0.0496% (inactive),
Cc1nc(-c2ccccn2)ncc1C(=O)Nn1cc(C)c2cc(F)ccc21,-0.0027% (inactive),
CCN(CC)CC1CCCCN1CC(=O)N1c2ccccc2C(=O)Nc2cccnc21 (stereo not given),-0.0402% [at 46 µM] (inactive),
CC1(O)CSC(C)(O)CS1 (stereo not given),-0.231% (inactive),
